14 molecules from PubChem BioAssay can be followed below.

As usually defined, the inhibition is the relative decrease from the control value, in per cent.

Activity calls are given as the source filed them.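 How the source made its calls, unless noted: active means inhibition at or above 50% at 10 µM; inactive means inhibition below 50%.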

Assay [1] in a line: inhibitors of TNFa-induced NFkB p65 translocation, primary screen, imaging, HUVEC, MLSMR starter and 10KST1 sets (AID 438;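 active means inhibition above 20% together with a positive visual image hit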;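 further: compound added about 3h40 before a 20 min TNFalpha stimulation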;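 on inhibition: signal is the nuclear over cytoplasmic p65 intensity ratio per well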). Conditions: HUVEC TNFa-induced p65 nuclear translocation; cell count: measured here: nuclei count (cytotoxicity indicator), at 2.08 µM; inhibition: at 2 µM, stronger effect = higher value, 0% TNFa-plus-vehicle, 100% no-TNFa wells.
The nature of assay [2]: inhibitors of mutant huntingtin aggregation, primary screen, imaging, exon1htt(103Q)mCFP cells, high-content imaging (AID 483;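 active means visual image review flags a hit and inhibition of aggregation exceeds 20%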;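 further: compound exposure lasted 3 days before fixation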;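 on nuclei count: percent of the per-plate median nuclei count of sample wells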). As to conditions: exon1htt(103Q)mCFP cell line, aggregate imaging, at 2 µM; inhibition of aggregation: stronger effect = higher value; nuclei count: measured here: cell count, toxicity.
Assay [3] is described as follows: inhibitors of E-selectin induction by TNFa, primary screen, imaging, HUVEC, immunofluorescence, MLSMR starter and 10KST1 sets (AID 487;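 active means visually confirmed hit in the image check and inhibition above 20%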;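 on inhibition: signal is fraction of cell area covered by stained E-selectin grains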;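 on nuclei count: 100% = median nuclei count of all wells on the same plate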). Conditions: HUVEC TNFalpha-induced E-selectin immunofluorescence imaging, at 2 µM; inhibition: stronger effect = higher value; nuclei count: measured here: cell number, toxicity.
In assay [4] the target is Voltage-gated potassium channel subunit beta-2 (Rattus norvegicus) (UniProt P62483). The assay is described as follows: KvBeta enzyme negative modulators, primary screen, biochemical, NADPH fluorescence (AID 622;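 active means fluorescence slope higher than the sample average by over 3 SD, cut at about -0.22 in these data, passing the limit was not always enough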;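 further: slope of raw intensity against log time taken from 70 to 1610 s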). Conditions: recombinant KvBeta, 4-cyanobenzaldehyde reduction, at 10 µM, stronger effect = higher value.
For assay [5] the target is unchanged. The assay is described as follows: KvBeta positive modulators, primary screen, biochemical, NADPH fluorescence (AID 623;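 active means NADPH fluorescence slope more negative than the mean of all samples by about 3 SD, 99.7% confidence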;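 further: fluorescence intensity change per second fitted from 20 to 320 s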). Conditions: Recombinant KvBeta, NADPH fluorescence decrease slope, 10 min; at 10 µM; stronger effect = lower value.
Assay [6] has as its target Alpha-2C adrenergic receptor (Homo sapiens) (UniProt P18825). Kind of assay: modulators of alpha2C/GIRK thallium flux, primary screen, cell-based, HEK293 alpha2C/GIRK1/2 (AID 624;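 active means fluorescence slope after compound addition differing from the mean of all screened samples at 99.7% confidence, in either direction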;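 further: slope of fluorescence ratio to pre-addition baseline per second over 15 to 24 s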). As to conditions: thallium flux BTC fluorescence, at 10 µM, actives lie on both sides.
Assay [7] is described as follows: inhibitors of Sendai virus-induced IRF3 signaling, primary screen, TLR/RLR signaling modifier project, cell-based, Sendai virus stimulus, luciferase, 10K MLSCN set (AID 602276).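 Further: firefly luciferase from ISG56 promoter only with Renilla not read in this screen; 0% = Sendai virus plus DMSO and 100% = medium plus DMSO without virus.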 As to conditions: HEK293 RL24 IRF3 luciferase reporter, at 10 µM, stronger effect = higher value. On the technique in general: A reporter such as luciferase makes a cellular process visible.
Assay [8] in a line: inhibitors of poly I:C-induced TLR3 signaling, primary screen, cell-based, poly I:C stimulus, luciferase, 10K MLSCN set (AID 602277;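 active means inhibition of the reporter signal at or above 50%; inactive means inhibition below 50%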). As to conditions: HEK293-TLR3 RL24 IRF3 luciferase reporter, at 10 µM, stronger effect = higher value.

Chain of Voltage-gated potassium channel subunit beta-2 (Rattus norvegicus) (P62483 whole entry, looked up): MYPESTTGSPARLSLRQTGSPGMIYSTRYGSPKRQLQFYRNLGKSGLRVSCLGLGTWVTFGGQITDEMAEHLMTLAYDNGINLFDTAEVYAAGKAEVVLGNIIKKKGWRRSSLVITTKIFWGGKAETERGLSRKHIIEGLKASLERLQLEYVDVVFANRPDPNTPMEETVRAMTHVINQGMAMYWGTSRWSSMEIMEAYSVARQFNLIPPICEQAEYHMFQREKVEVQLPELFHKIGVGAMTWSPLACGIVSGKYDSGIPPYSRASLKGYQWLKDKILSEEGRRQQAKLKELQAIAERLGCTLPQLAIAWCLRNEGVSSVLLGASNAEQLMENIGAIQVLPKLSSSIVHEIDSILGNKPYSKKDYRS
Chain of Alpha-2C adrenergic receptor (Homo sapiens) (P18825 whole entry, looked up): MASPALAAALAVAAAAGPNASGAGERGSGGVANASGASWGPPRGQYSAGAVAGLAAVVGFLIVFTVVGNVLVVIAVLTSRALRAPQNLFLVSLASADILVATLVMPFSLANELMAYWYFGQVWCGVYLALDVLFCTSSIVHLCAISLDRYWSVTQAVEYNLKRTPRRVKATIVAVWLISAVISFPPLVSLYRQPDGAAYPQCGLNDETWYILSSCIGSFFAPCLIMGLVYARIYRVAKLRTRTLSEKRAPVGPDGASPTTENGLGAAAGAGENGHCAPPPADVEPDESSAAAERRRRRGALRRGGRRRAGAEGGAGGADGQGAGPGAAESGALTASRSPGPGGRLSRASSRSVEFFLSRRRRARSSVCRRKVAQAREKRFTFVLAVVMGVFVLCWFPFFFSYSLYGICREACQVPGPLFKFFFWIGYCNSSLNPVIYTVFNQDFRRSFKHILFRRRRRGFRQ

With `CCOC(=O)CCNC(=O)Nc1ccc2nc(C)n(Cc3ccccc3Cl)c(=O)c2c1`, in assay [1], the cell count was 623. Moreover, the inhibition in assay [1] is 1.4% (inactive); in assay [3], -33.8% (inactive); in assay [7] it was 1.46% (inactive); in assay [8], -9.46% (inactive). In addition, the inhibition of aggregation in assay [2] is -9.2% (inactive). In addition, the nuclei count came to 89.5% in assay [2] and 104% in assay [3]. Moreover, the fluorescence slope in assay [4] was -0.366 (inactive). Further, the NADPH fluorescence slope in assay [5] was 1.6e-05 (inactive). The slope in assay [6] is 0.00472 (inactive).
Take `COc1ccc(OC)c(C(=O)CSc2nc3ncccc3[nH]2)c1`: the cell count in assay [1] came to 238. Besides, the inhibition was 9.5% (inactive) in assay [1], 52.6% (inactive) in assay [3], -7.2% (inactive) in assay [7] and -19.6% (inactive) in assay [8]. In addition, the inhibition of aggregation in assay [2] was 16.2% (inactive). Moreover, the nuclei count in assay [2] amounted to 113%; in assay [3], 99.6%. In assay [4], the fluorescence slope is -0.488 (inactive). Also, the NADPH fluorescence slope in assay [5] is -7e-05 (inactive). In addition, the slope in assay [6] was 0.00695 (inactive).
Consider `CCOC(=O)c1sc(NC(=O)CSc2nnnn2-c2ccccc2)c(C(=O)OCC)c1C`, for which the cell count in assay [1] was 425. Also, the inhibition was -1.3% (inactive) in assay [1], -467% (inactive) in assay [3], -15.7% (inactive) in assay [7] and -15.7% (inactive) in assay [8]. Also, the inhibition of aggregation in assay [2] was 12.5% (inactive). Moreover, the results for the nuclei count in assay [2] and in assay [3] were 96.5% and 156%, respectively. Also, the fluorescence slope in assay [4] was -0.567 (inactive). Moreover, the NADPH fluorescence slope in assay [5] is 1.2e-05 (inactive). In addition, in assay [6], the slope is 0.00928 (inactive).
As to `CCC(=O)c1ccc(OCC(O)CN2CCN(S(=O)(=O)N3CCCCC3)CC2)cc1` (centres undefined), the cell count in assay [1] was 450. For the same molecule, the inhibition is 1.3% (inactive) in assay [1], -47.7% (inactive) in assay [3], 14.1% (inactive) in assay [7] and 9.85% (inactive) in assay [8]. The inhibition of aggregation in assay [2] was -4.1% (inactive). Also, the nuclei count in assay [2] came to 102%; in assay [3], 184%. The fluorescence slope in assay [4] is -0.592 (inactive). Besides, the NADPH fluorescence slope in assay [5] was -1.7e-05 (inactive). The slope in assay [6] was 0.00309 (inactive).
`CN(C(=O)C1CCOC1)c1nnc(-c2cccnc2)s1` (centres undefined): the cell count in assay [1] was 745. The inhibition in assay [1] was -12.4% (inactive); in assay [3], -41.7% (inactive); in assay [7], -22% (inactive); in assay [8], -24.2% (inactive). Further, in assay [2], the inhibition of aggregation is 15.3% (inactive). The nuclei count in assay [2] was 67.6%; in assay [3], 116%. Further, the fluorescence slope in assay [4] is -0.502 (inactive). Further, the NADPH fluorescence slope in assay [5] was -1.1e-05 (inactive). Also, in assay [6], the slope was 0.0059 (inactive).
Regarding `O=C1CC(c2ccsc2)c2cc3c(cc2N1)OCCO3` (centres undefined), the cell count in assay [1] stood at 623. For the same molecule, the inhibition in assay [1] was 0% (inactive); in assay [3], -78.5% (inactive); in assay [7] it was 1.12% (inactive); in assay [8], 21.1% (inactive). For the same molecule, the inhibition of aggregation in assay [2] was -4.2% (inactive). For the same molecule, the nuclei count in assay [2] was 87.6%; in assay [3] it was 129%. The fluorescence slope in assay [4] was -0.556 (inactive). The NADPH fluorescence slope in assay [5] is -2.5e-05 (inactive). The slope in assay [6] was 0.0063 (inactive).
As to `Cc1cc(C)cc(NC(=O)c2nnn(Cc3cc(C)ccc3C)c2N)c1`, the cell count in assay [1] is 598. Further, the inhibition was 8.7% (inactive) in assay [1], -5.5% (inactive) in assay [3], 44.9% (inactive) in assay [7] and 14.5% (inactive) in assay [8]. The inhibition of aggregation in assay [2] was -15.9% (inactive). Besides, the nuclei count in assay [2] was determined as 90.3%; in assay [3] it was 125%. Moreover, in assay [4], the fluorescence slope is -0.564 (inactive). In assay [5], the NADPH fluorescence slope is -3.4e-05 (inactive). Moreover, the slope in assay [6] was 0.00689 (inactive).
For `Cc1cc(C)n(C(=O)C23CC4CC(CC(C4)C2)C3)n1`, the cell count in assay [1] worked out at 448. Besides, the inhibition in assay [1] was 0.9% (inactive); in assay [3], -12% (inactive); in assay [7], 6.1% (inactive); in assay [8] it was 17.9% (inactive). Further, the inhibition of aggregation in assay [2] is 14.6% (inactive). Further, the nuclei count in assay [2] amounted to 102%; in assay [3], 89.4%. For the same molecule, the fluorescence slope in assay [4] is -0.514 (inactive). In assay [5], the NADPH fluorescence slope is -2.3e-05 (inactive). The slope in assay [6] is 0.00607 (inactive).
Consider `COCc1nnc(NS(=O)(=O)c2ccc(Br)cc2)s1`, for which, in assay [1], the cell count came to 757. Besides, the inhibition in assay [1] was -12.1% (inactive); in assay [3], 30.4% (inactive); in assay [7], 18.1% (inactive); in assay [8], 19.6% (inactive). Further, in assay [2], the inhibition of aggregation was 13.5% (inactive). Moreover, the nuclei count in assay [2] is 102%; in assay [3] it was 90.2%. The fluorescence slope in assay [4] was -0.362 (inactive). Moreover, the NADPH fluorescence slope in assay [5] was 4.4e-05 (inactive). Further, the slope in assay [6] is 0.00659 (inactive).
As to `CCOC(=O)N1CCN(Cc2ccccc2F)CC1`, in assay [1], the cell count was found to be 485. Besides, the inhibition in assay [1] was -3.8% (inactive); in assay [3], -26% (inactive); in assay [7], 12.5% (inactive); in assay [8] it was 13.4% (inactive). Moreover, in assay [2], the inhibition of aggregation is 15.1% (inactive). The nuclei count in assay [2] came out at 91.4%; in assay [3], 91.5%. The fluorescence slope in assay [4] is -0.581 (inactive). Moreover, the NADPH fluorescence slope in assay [5] is -2e-05 (inactive). The slope in assay [6] was 0.00418 (inactive).
For `COc1ccc(N2CCN(CCNS(=O)(=O)c3cccc4nsnc34)CC2)cc1`, the cell count in assay [1] worked out at 353. Further, the inhibition was -3% (inactive) in assay [1], -119% (inactive) in assay [3], 11.2% (inactive) in assay [7] and 18% (inactive) in assay [8]. Moreover, the inhibition of aggregation in assay [2] was 8.4% (inactive). The results for the nuclei count in assay [2] and in assay [3] were 106% and 104%, respectively. Moreover, the fluorescence slope in assay [4] was -0.443 (inactive). In assay [5], the NADPH fluorescence slope is 1.8e-05 (inactive). In addition, the slope in assay [6] was 0.00512 (inactive).
On to `COc1ccc(NC(=O)C23CCC(C)(C(=O)C2)C3(C)C)cc1` (centres undefined), for which the cell count in assay [1] amounted to 606. The inhibition in assay [1] was -7.7% (inactive); in assay [3] it was -111% (inactive); in assay [7], 12.6% (inactive); in assay [8], 17.8% (inactive). In assay [2], the inhibition of aggregation was -15.6% (inactive). In addition, the values for the nuclei count in assay [2] and in assay [3] were 103% and 108%, respectively. For the same molecule, in assay [4], the fluorescence slope is -0.6 (inactive). In assay [5], the NADPH fluorescence slope was 6.7e-07 (inactive). Further, the slope in assay [6] is 0.00539 (inactive).
With `Cc1nccn1CCCN1C(=O)OC2(CCCCC2)C1(C)O` (centres undefined), in assay [1], the cell count was 350. The inhibition in assay [1] was -3% (inactive); in assay [3], -4.4% (inactive); in assay [7], 4.87% (inactive); in assay [8], 17.2% (inactive). Also, the inhibition of aggregation in assay [2] is 2.3% (inactive). The values for the nuclei count in assay [2] and in assay [3] were 113% and 105%, respectively. Further, the fluorescence slope in assay [4] is -0.522 (inactive). In assay [5], the NADPH fluorescence slope was -3.8e-05 (inactive). Further, the slope in assay [6] is 0.00543 (inactive).
With `CCC(=O)c1ccc(OC(=O)c2ccc(Br)o2)cc1`, the cell count in assay [1] was 354. The inhibition in assay [1] is 6.8% (inactive); in assay [3], -84.3% (inactive); in assay [7], 10.9% (inactive); in assay [8] it was 9.67% (inactive). Also, the inhibition of aggregation in assay [2] was -19.7% (inactive). In addition, the nuclei count is 99.8% in assay [2] and 112% in assay [3]. The fluorescence slope in assay [4] was -0.605 (inactive). Further, the NADPH fluorescence slope in assay [5] is -3e-05 (inactive). Moreover, the slope in assay [6] was 0.00383 (inactive).
